Among all 310,000 compounds or so, about 14,000 (4.5%) showed an effect of 50% or more. The effect is printed as a negative number. Only a selection was taken, and strong results are over-represented in it overall.
Target: human ether-à-go-go-related gene (hERG) potassium channel (human, UniProt Q12809)
Test: primary screen, population patch clamp on CHO cells stably expressing hERG; higher = less effect of the substance
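Further: peak tail current of the secondary pulse compared with the same well before compound.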

human ether-à-go-go-related gene (hERG) potassium channel, sequence (Q12809 whole entry, looked up): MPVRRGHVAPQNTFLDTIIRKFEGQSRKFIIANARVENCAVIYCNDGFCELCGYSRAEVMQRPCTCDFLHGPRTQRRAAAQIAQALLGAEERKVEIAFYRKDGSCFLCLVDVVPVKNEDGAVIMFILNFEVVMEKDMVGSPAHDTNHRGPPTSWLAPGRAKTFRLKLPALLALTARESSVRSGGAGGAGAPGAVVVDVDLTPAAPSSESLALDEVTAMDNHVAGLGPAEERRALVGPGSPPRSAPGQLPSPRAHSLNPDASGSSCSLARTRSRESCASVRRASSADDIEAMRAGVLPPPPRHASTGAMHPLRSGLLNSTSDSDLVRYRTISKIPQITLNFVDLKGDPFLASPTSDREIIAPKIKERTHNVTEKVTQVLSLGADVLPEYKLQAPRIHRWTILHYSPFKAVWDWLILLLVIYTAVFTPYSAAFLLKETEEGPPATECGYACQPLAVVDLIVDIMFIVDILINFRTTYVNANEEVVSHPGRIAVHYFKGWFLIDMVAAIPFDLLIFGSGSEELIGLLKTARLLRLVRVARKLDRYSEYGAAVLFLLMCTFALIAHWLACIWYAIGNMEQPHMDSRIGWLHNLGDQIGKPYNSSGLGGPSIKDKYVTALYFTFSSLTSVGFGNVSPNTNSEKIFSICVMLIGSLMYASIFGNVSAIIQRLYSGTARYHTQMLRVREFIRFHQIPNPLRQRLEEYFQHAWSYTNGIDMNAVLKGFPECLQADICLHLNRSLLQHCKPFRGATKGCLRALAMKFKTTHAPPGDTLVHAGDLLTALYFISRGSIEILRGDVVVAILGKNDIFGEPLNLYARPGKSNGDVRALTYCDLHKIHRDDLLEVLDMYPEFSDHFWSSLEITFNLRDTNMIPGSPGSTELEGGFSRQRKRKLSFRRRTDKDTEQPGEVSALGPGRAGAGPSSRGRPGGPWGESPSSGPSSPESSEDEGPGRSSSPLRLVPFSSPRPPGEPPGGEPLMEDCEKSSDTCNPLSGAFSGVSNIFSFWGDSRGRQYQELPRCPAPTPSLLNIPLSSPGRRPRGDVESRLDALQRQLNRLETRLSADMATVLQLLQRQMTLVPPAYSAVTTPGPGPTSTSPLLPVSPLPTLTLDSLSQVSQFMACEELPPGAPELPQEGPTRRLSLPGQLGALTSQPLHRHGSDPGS

Going from CCOc1cc(Br)ccc1S(=O)(=O)N1CCC(C(N)=O)CC1 to CCOC(=O)N1CCC(=NNC(=O)c2ccc(O)cc2)CC1, the “hERG current change (%, negative = inhibition) at 10uM” value rises from -5.26% to 4.27%.

Compared with O=C1COc2ccc(C(=O)COc3ccc([N+](=O)[O-])cc3)cc2N1, COc1ccc(C2C3=C(CC(C)(C)CC3=O)OC(N)=C2[N+](=O)[O-])cc1 (stereo not drawn) is higher in “hERG current change (%, negative = inhibition) at 10uM” value: 8.2% for the first, 8.74% for the second.

Going from CC(C)Oc1ccc(C(CC(=O)O)NC(=O)c2cccs2)cc1 (stereo not drawn) to Cc1ccc(OCCNC(=O)CNC(=O)c2ccc(C)cc2)cc1, the “hERG current change (%, negative = inhibition) at 10uM” value rises from -2.74% to 9.37%.

Going from CC1(C)CC(=O)C2=C(C1)Oc1ncn(CCO)c(=N)c1C2c1ccccc1 (stereo not drawn) to CC1(C)CC(=O)C2=C(C1)Oc1ncn(CCCO)c(=N)c1C2c1ccccc1 (stereo not drawn), the “hERG current change (%, negative = inhibition) at 10uM” value rises from -35.3% to -29%.

Compared with COc1ccc(C2C3=C(CC(C)(C)CC3=O)Oc3ncn(Cc4ccco4)c(=N)c32)cc1 (stereo not drawn), COc1ccc(C2C3=C(CC(C)(C)CC3=O)Oc3ncn(Cc4ccccc4)c(=N)c32)cc1 (stereo not drawn) is higher in “hERG current change (%, negative = inhibition) at 10uM” value: -68.3% for the first, -55.5% for the second.

Going from COc1ccc(C2C(C#N)=C(N)OC3=C2C(=O)CC(C)(C)C3)cc1 (stereo not drawn) to COc1ccc(C2C3=C(CC(C)(C)CC3=O)Oc3ncn(CC(C)C)c(=N)c32)cc1 (stereo not drawn), the “hERG current change (%, negative = inhibition) at 10uM” value falls from 12.8% to -69.1%.

Compared with COc1ccc(C2C3=C(CC(C)(C)CC3=O)Oc3ncn(CCO)c(=N)c32)cc1OC (stereo not drawn), COc1ccc(C2C3=C(CC(C)(C)CC3=O)Oc3ncn(CCCn4ccnc4)c(=N)c32)cc1 (stereo not drawn) is higher in “hERG current change (%, negative = inhibition) at 10uM” value: -24.5% for the first, -16.6% for the second.

Going from CC(C)Cn1cnc2c(c1=N)C(c1ccccc1)C1=C(CC(C)(C)CC1=O)O2 (stereo not drawn) to CC1(C)CC(=O)C2=C(C1)Oc1ncn(Cc3ccco3)c(=N)c1C2c1ccccc1 (stereo not drawn), the “hERG current change (%, negative = inhibition) at 10uM” value falls from -38.8% to -60.8%.

Going from CC1(C)CC(=O)C2=C(C1)Oc1ncn(CCCn3ccnc3)c(=N)c1C2c1ccccc1 (stereo not drawn) to COc1ccc(C2C3=C(CC(C)(C)CC3=O)Oc3ncn4nc(-c5cccnc5)nc4c32)cc1 (stereo not drawn), the “hERG current change (%, negative = inhibition) at 10uM” value rises from -53.3% to -2.59%.

First: N=c1c2c(ncn1Cc1ccco1)Oc1ccc3ccccc3c1C2c1ccccc1 (stereo not drawn)
Second: COc1ccc(C2C3=C(CC(C)(C)CC3=O)Nc3c2c(=O)[nH]c(=O)n3Cc2ccccc2)cc1 (stereo not drawn)
The “hERG current change (%, negative = inhibition) at 10uM” value of the first is lower: -6.08% for the first, 8.57% for the second.

Going from Cc1onc(-c2c(Cl)cccc2Cl)c1C(=O)O/N=C(\C#N)c1c(Cl)cccc1Cl to Nc1cc(=O)[nH]c(SCC(=O)Nc2ccccc2Sc2ccc(Cl)cc2)n1, the “hERG current change (%, negative = inhibition) at 10uM” value rises from 9.4% to 14.5%.

Compared with COc1cccc(CNC(=O)CCNC(=O)c2ccc(Br)o2)c1, COCCNC(=O)Cc1cn(C)c2ccccc12 is lower in “hERG current change (%, negative = inhibition) at 10uM” value: 11.2% for the first, 4.15% for the second.
